High-throughput results deposited in PubChem BioAssay by National Center for Advancing Translational Sciences (NCATS).
TDP-43 yeast inh – inhibitors of TDP-43 toxicity in yeast | TDP-43 expressing yeast growth rescue, BacTiter-Glo, 24 h | Potency, µM (highest dose often 46.1 µM), without a hit: at the highest dose growth rescue (activation), usual class: activators | actives 1.8% (n = 410,000) | AID 652104; note: % of control where 0% means no effect; nearly all actives have a fitted effect of over 50% in size
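Galactose-induced TDP-43 yeast, OD600=0.02, compound pinned; 24 hr, 30 deg C; BacTiter-Glo luminescence for growth. Inhibitors of TDP-43 toxicity read as activators.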
aSyn rescue – inhibitors of alpha-synuclein toxicity in yeast. Yeast expressing alpha-synuclein, growth rescue, BacTiter-Glo, 24 h. actives 0.14% (n = 370,000). Potency, µM (titrated, usually from 46.1 µM), without a hit: at the highest dose growth rescue (activation), usual class: activators; note: % of control where 0% means no effect; nearly all actives have a fitted effect of over 65% in size
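Rescue of yeast growth: cells expressing toxic alpha-synuclein, induced in galactose at OD600 0.02, incubated with compound 24 h at 30 C. ATP luminescence quantified growth; inhibitors of toxicity appear as activators.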
Mito fusion act – mitochondrial division inhibition or fusion activation | Potency, µM (top dose mostly 46.1 µM), inactives show at the top dose growth rescue (activation), hits mostly activators | S. cerevisiae fusion-defective mutant growth rescue, CellTiterGlo 48 h | actives 0.23% (n = 320,000) | AID 485298; note: % of control where 0% means no effect; nearly all actives have a fitted effect of over 45% in size
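Read-out: ATP-based luminescence (CellTiterGlo, 10 min ambient) reporting growth of fusion-defective ts yeast after 48 hours at 37C on glycerol/ethanol YPEG medium in the presence of compound.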
FUS suppressor – rescues growth of FUS-expressing yeast | S. cerevisiae FUS-expressing, growth rescue, OD600, 24 h | Potency, µM (series often up to 76.6 µM), hits mostly activators | actives 0.24% (n = 390,000) | AID 1347120;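 note: plate controls were DMSO vehicle for no effect and reference control for full effect; nearly all actives have a fitted effect of over 55% in size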
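Galactose (2%) drives FUS expression in yeast precultured in raffinose; seeding density OD 0.005. Test compounds incubated 24hr at 30C and 99% humidity before absorbance at 600 nm was measured.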
Abeta yeast res – A-beta toxicity reversal in yeast; yeast expressing A-beta42, growth rescue, OD600, 48 h; response scale: 0% DMSO, 100% iron-clioquinol control; Potency, µM (titrated, usually from 46.1 µM), actives largely listed as activators; actives 0.063% (n = 410,000); AID 1347071; note: nearly all actives have a fitted effect of over 55% in size
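Yeast A-beta toxicity model in growth medium with pinned compounds, 48 h at 30 C; growth read as absorbance at 600 nm. Normalized to FeCl3/clioquinol equimolar mix (positive) and DMSO (negative).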
Starred values were filed as active, the others as inactive; i = inactive; ? = inconclusive; · = not tested or not shown. Shown are actives, neighbours in structure and some others; about 2.2% of the full set was active somewhere. Calls come from the whole dose curve; as a rule, active = well fitted curve in the direction sought with a large enough effect; inconclusive = small, poorly fitted or top-dose-only effect, or another doubt; inactive = no such curve, though single readings can be large; an effect the other way counts as inactive or inconclusive. Potency is the fitted concentration of half-maximal effect.

SMILES	TDP-43 yeast inh	aSyn rescue	Mito fusion act	FUS suppressor	Abeta yeast res
O=C(Nc1nc(-c2ccco2)c(-c2ccco2)s1)C1CCC1	35µM*	-30%	?	i	i
CCN(c1ccccc1)c1nc(N)nc(C#N)n1	·	-14%	·	·	·
C#CCOCCOCCOCCNc1nc(N2CCN(C(=O)CCCCCCCCCCNC(=O)[C@@H](CCSC)n3cc(CCO)nn3)CC2)nc(N2CCN(C(=O)CCCCCCCCCCNC(=O)[C@H](CCCN=C(N)N)n3cc(C[C@@H](C)CC)nn3)CC2)n1	-1%	-50%	-7%	10µM*	i
COc1ccccc1NC(=O)c1c(C)nn(-c2ccccc2)c1Cl	25µM*	0%	-5%	i	i
O=[N+]([O-])c1ncccc1OCCOc1ccc(Cl)cc1Cl	·	·	·	i	·
Cc1nc2scc(-c3ccc(Cl)cc3)c2c(=O)n1N	11%	0%	2%	i	i
O=C(OC12CCCN(C1)/C(=C/c1cccnc1)C2)c1ccco1 (stereo unspecified)	·	·	·	i	·
Cc1cc(-c2nnc(SCC(=O)N3C(C)CCCC3C)o2)no1 (stereo unspecified)	-15%	0%	-1%	i	i
O=C(Nc1ccc2ncccc2c1)c1ccccc1	-6%	2%	1%	i	i
COc1cccc(C2c3[nH]c4ccccc4c3C[C@H]3C(=O)N(C4CC4)CC(=O)N23)c1 (stereo partly specified)	21%	0%	-10%	i	i
Cc1ccc(F)c([C@H]2[C@@H]3C=CCC[C@@]3(C)C(=O)N2Cc2ccccc2)c1	5%	-7%	-54%	i	i
COc1ccccc1/C=C/c1nc(S(=O)(=O)c2ccccc2)c(N2CCC(C(N)=O)CC2)o1	-24%	-1%	35µM*	i	i
COc1cccc(-n2ccnc2SCC(=O)Nc2cccc(C)c2C)c1	16µM*	2%	·	i	i
CCc1ccccc1NC(=O)c1cc2sccc2n1C	13µM*	-1%	-2%	i	i
Cc1ccc(C(=O)NCC(c2cccnc2)N2CCc3ccccc3C2)cc1C (stereo unspecified)	15%	·	·	i	i
CCOc1ccc(S(=O)(=O)N2CCN(c3nc(-c4ccccc4)nc4ccccc34)CC2)cc1	·	6%	·	·	·
CCc1ccc(CNC(=O)COc2cc(=O)n(CC)c3ccccc23)cc1	0%	·	·	i	i
CS(=O)(=O)Nc1ccc(-c2nc3ccccc3s2)cc1	29%	·	·	i	i
Cn1nc(C(=O)N2CCN(c3ccc(Cl)cc3)CC2)c2c1-c1ccccc1S(=O)(=O)C2	?	0%	21%	?	i
COc1ccc([C@H]2CC(=O)C=C(c3ccc4c(c3)OCCO4)C2)cc1	?	0%	?	i	i
COc1cccc(C(=O)Nc2ccccc2)c1	-25%	2%	-3%	i	i
CSc1nc(N)nc(-c2cccs2)c1C#N	20µM*	8%	-9%	i	i
COCCN1Cc2cccc(C(=O)Nc3cc(C)cc(C)c3)c2C1=O	14%	-4%	8%	i	i
Clc1cccc(CNc2ccn3nc(-c4cccs4)cc3n2)c1	18µM*	?	·	i	?
C=CCn1c(O)c(N=NC(=S)Nc2cccc(C)c2)c2ccccc21	11µM*	?	9%	·	?
SMILES	TDP-43 yeast inh	aSyn rescue	Mito fusion act	FUS suppressor	Abeta yeast res
COc1cccc(C2c3[nH]c4ccccc4c3C[C@H]3C(=O)N(c4ccccc4C(=O)N4CCC(C(=O)O)CC4)C(=O)N23)c1 (stereo partly specified)	16%	3%	-3%	28µM*	i
CCOC(=O)/C(=N\Nc1cccc(Cl)c1)Sc1nnc(-c2ccc(OC)cc2)n1C	32µM*	0%	14%	·	i
O=C(c1ccc(COc2ccccc2Cl)o1)N1CCN(c2ccccc2)CC1	35µM*	23%	14%	i	i
O=C(c1ccc(S(=O)(=O)Cc2cc(F)ccc2F)c([N+](=O)[O-])c1)N1CCOCC1	20µM*	7%	·	i	i
CC(C)(C)C(=O)C1=C(O)C(=O)N(Cc2ccccc2)C1c1ccccc1Cl (stereo unspecified)	13µM*	12%	2%	i	i
CCCCNc1ncnc2c1cnn2-c1ccc(C)cc1C	13µM*	-10%	14%	i	i
N/C(Cc1cccc2ccccc12)=N\OC(=O)c1ccccc1F	22µM*	-26%	-2%	·	i
